Values joined by “and” are separate entries in the source; they are usually repeats but may differ in a detail not shown here. Identical values can stand only once. Inconclusive results are not listed. Entries that show only a call come without a potency. Some structures have more than one record in an assay (separate samples or runs), and their calls can disagree. Active and inactive are the calls of the source. Unless noted, calls come from the whole dose curve.
Assays:
[1] = Nuclear factor erythroid 2-related factor 2/antioxidant responsive element (Nrf2/ARE) small molecule agonists: qHTS cell viability counter screen in human keratinocytes (AID 1919968; active = well fitted curve in the direction sought with a large enough effect in the repeat runs; an effect the other way counts as inactive or inconclusive; note: nearly all actives have a fitted effect of over 55% in size; note: potency is the fitted concentration of half-maximal effect)
Procedure, shortened: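 KeratinoSens cells (HaCaT keratinocytes stably carrying an ARE-luciferase reporter) were seeded at 1,500 cells/well and rested 5 h at 37 C/5% CO2. They were then exposed to compounds in DMSO for 23 h. Viability was read by CellTiter-Fluor fluorescence after 1 h.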

[2] = Nuclear factor erythroid 2-related factor 2/antioxidant responsive element (Nrf2/ARE) small molecule agonists: luciferase reporter gene qHTS assay in human keratinocytes (AID 1919969); note: nearly all actives have a fitted effect of over 35% in size; note: potency is the fitted concentration of half-maximal effect
[3] = target: Gonadotropin-releasing hormone receptor (Homo sapiens) (UniProt P30968); assay: Human gonadotropin-releasing hormone receptor (GnRHR) small molecule agonists, calcium flux assay in GnRHR-HEK293 cells (AID 1920063); note: nearly all actives have a fitted effect of over 35% in size; note: potency is the fitted concentration of half-maximal effect
Procedure, shortened: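 HEK293 cells stably expressing human GnRHR were plated 18 h at 37 °C, loaded with calcium dye 1 h at 37 °C, then given compound in agonist mode; fluorescence (Ex/Em 480/540) read kinetically for 3 min at 1 s intervals.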

[4] = target: KiSS-1 receptor (Homo sapiens) (UniProt Q969F8); assay: Human kisspeptin (KISS1R) small molecule agonists, calcium flux assay in KISS1R-HEK293 cells (AID 1920064; active = well fitted curve in the direction sought with a large enough effect in the repeat runs; an effect the other way counts as inactive or inconclusive; note: potency is the fitted concentration of half-maximal effect)
Procedure, shortened: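 HEK293 cells stably expressing human KISS1R were plated 18 h at 37 °C, loaded with calcium dye for 1 h at 37 °C, then given compound by pin tool. Fluorescence (Ex/Em 480/540) was read kinetically for 3 min.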

[5] = G protein-coupled receptor (GPCR) small molecule agonists, calcium flux assay: HEK293 wild type cell line counter screen (AID 1920065); note: potency is the fitted concentration of half-maximal effect
Procedure, shortened: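 Cells were plated and cultured 18 h at 37 C/5% CO2, then loaded with calcium dye for 1 h at 37 C. Compounds in DMSO were pin-transferred in agonist mode, and fluorescence (Ex/Em 480/540) was read kinetically for 3 min at 1 s intervals.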

[6] = p53 small molecule agonists, cell-based qHTS assay with human liver microsomes: qHTS cell viability counter screen (AID 1963579); note: nearly all actives have a fitted effect of over 45% in size; note: potency is the fitted concentration of half-maximal effect
Procedure, shortened: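 After the 460/530 nm beta-lactamase read, CellTiter-Glo was added to the same wells and luminescence measured after 30 min at room temperature, giving viability of p53RE-bla cells treated 16 h with compounds plus microsomes and NADPH.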

[7] = p53 small molecule agonists, cell-based qHTS assay with rat liver microsomes: qHTS cell viability counter screen (AID 1963580); note: nearly all actives have a fitted effect of over 45% in size; note: potency is the fitted concentration of half-maximal effect
Procedure, shortened: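 p53RE-bla HCT-116 cells (4,000/well) rested 5 h at 37 C, then given Tox21 compounds in DMSO with rat liver microsomes (0.5 mg/mL final) plus NADPH (0.5 mg/mL final) for 16 h at 37 C. Viability read by CellTiter-Glo luminescence after 30 min at room temperature.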

[8] = p53 small molecule agonists, cell-based qHTS assay: qHTS cell viability counter screen (AID 1963581); note: nearly all actives have a fitted effect of over 45% in size
Procedure, shortened: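 p53RE-bla HCT-116 cells were exposed to compounds for 16 h at 37 C; after the beta-lactamase FRET read in the same wells, CellTiter-Glo was added and luminescence (intracellular ATP) read after 30 min at room temperature.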

[9] = target: 5-hydroxytryptamine receptor 2A (Homo sapiens) (UniProt P28223); assay: 5-hydroxytryptamine receptor 2A (HTR2A) small molecule antagonists, cell-based qHTS assay (AID 1963586); note: nearly all actives have a fitted effect of over 45% in size
Procedure, shortened: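 Antagonist-mode intracellular calcium assay: DOI (4 nM) added after 5 min compound pre-incubation at room temperature to dye-loaded HTR2A-CHO cells. Fluorescence followed for 3 min, sampled every second.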

[10] = target: 5-hydroxytryptamine receptor 2A (Homo sapiens) (UniProt P28223); assay: 5-hydroxytryptamine receptor 2A (HTR2A) small molecule agonists, cell-based qHTS assay (AID 1963587); note: nearly all actives have a fitted effect of over 30% in size
Procedure, shortened: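 HTR2A-CHO cells, plated 18 h at 37 C/5% CO2, dye-loaded 1 h at 37 C; compounds in DMSO added by pin tool (agonist mode). Intracellular calcium flux read as kinetic fluorescence on FDSS over 2 min at 1 s intervals.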

[11] = target: Muscarinic acetylcholine receptor M1 (Homo sapiens) (UniProt P11229); assay: Cholinergic receptor muscarinic 1 (CHRM1) small molecule antagonists, cell-based qHTS assay (AID 1963588); note: nearly all actives have a fitted effect of over 40% in size
Procedure, shortened: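 CHRM1-CHO calcium-flux assay, antagonist mode. Cells were seeded 18 h, dye-loaded 1 h at 37 C and given compound for 5 min at RT, then acetylcholine was added at 50nM. FDSS fluorescence was read 3 min; 15 concentrations, three runs.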

[12] = target: Muscarinic acetylcholine receptor M1 (Homo sapiens) (UniProt P11229); assay: Cholinergic receptor muscarinic 1 (CHRM1) small molecule agonists, cell-based qHTS assay (AID 1963589); note: nearly all actives have a fitted effect of over 35% in size
Procedure, shortened: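 CHO cells stably expressing human CHRM1, seeded 18 h at 37 C/5% CO2, dye-loaded 1 h at 37 C, then given compound in agonist mode; intracellular calcium fluorescence read kinetically at 1 s intervals. Fifteen concentrations, three independent runs.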

[13] = cAMP Responsive Elements (CRE) small molecule agonists, cell-based qHTS assay (AID 1963590)
Procedure, shortened: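 CRE-bla HEK 293T cells in DMEM with 10% dialyzed FBS, NEAA, pyruvate and 25 mM HEPES were plated 18 h at 37 C/5% CO2, then exposed to compounds in DMSO for 3 h before LiveBLAzer B/G FRET substrate addition.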

[14] = target: Beta-2 adrenergic receptor (Homo sapiens) (UniProt P07550); assay: Adrenergic beta2 receptor (ADRB2) small molecule antagonists, cell-based qHTS assay (AID 1963592); note: series mostly up to about 92 µM; nearly all actives have a fitted effect of over 50% in size
Procedure, shortened: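 Cells (CHO, stable ADRB2 overexpression) incubated 18-20hr at 37C; compounds added from DMSO; agonist mix (1nM isoproterenol, 100uM IBMX, 25uM Ro-20-1724) added; 0.5hr RT; d2-cAMP and anti-cAMP-cryptate added; 1hr RT; 665/615 nm read.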

[15] = target: D(2) dopamine receptor (Homo sapiens) (UniProt P14416); assay: Dopamine D2 receptor (DRD2) small molecule agonists, cell-based qHTS assay (AID 1963594); note: nearly all actives have a fitted effect of over 35% in size
Procedure, shortened: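 HEK293 cells stably expressing DRD2 were cultured 24 h at 37 C, then given Ro20-1724 (0.1 mM final) and compounds for 10 min at room temperature. NKH477 (200nM) was then added for 30 min. cAMP was read by HTRF.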

[16] = target: D(2) dopamine receptor (Homo sapiens) (UniProt P14416); assay: Dopamine D2 receptor (DRD2) small molecule antagonists, cell-based qHTS assay (AID 1963595; active = well fitted inhibition curve with a large enough effect in the signal ratio in the repeat runs, with a control signal flat; the % refers to the signal ratio)
Procedure, shortened: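 Stable D2 receptor HEK293 line, 24 h after seeding. Compound preincubated 10 min, then quinpirole (12 nM) with forskolin analogue NKH477 (200 nM), 30 min, room temperature. Detection by time-resolved FRET of cAMP.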

[17] = p53 small molecule agonists, cell-based qHTS assay with rat liver microsomes (AID 1963578)
Procedure, shortened: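 Metabolic activation is supplied by rat liver microsomes with NADPH (each 0.5 mg/mL final). p53RE-bla cells incubate with compound 16 h at 37 C; reporter activity is measured by LiveBLAzer fluorescence.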

[18] = p53 small molecule agonists, cell-based qHTS assay (AID 1963582; active = well fitted activation curve with a large enough effect in the signal ratio in the repeat runs, not every such curve was filed as active; the % refers to the signal ratio)
Procedure, shortened: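 p53RE-bla beta-lactamase reporter cells rested 5 h at 37 C/5% CO2, then received compounds in DMSO by pin transfer and were incubated 16 h at 37 C. LiveBLAzer B/G FRET substrate was loaded for 2 h at room temperature before fluorescence reading.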

[19] = cAMP Responsive Elements (CRE) small molecule antagonists, cell-based qHTS assay (AID 1963591; active = well fitted inhibition curve with a large enough effect in the signal ratio in the repeat runs, not every such curve was filed as active; the % refers to the signal ratio)
Procedure, shortened: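 CRE-bla HEK293T cells were plated 18 h at 37 °C/5% CO2, pinned with compound in DMSO, then stimulated with NKH477 at 0.25 uM final for 3 h. LiveBLAzer B/G FRET substrate was added and plates incubated 2 h at room temperature.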

[20] = target: Beta-2 adrenergic receptor (Homo sapiens) (UniProt P07550); assay: Adrenergic beta2 receptor (ADRB2) small molecule agonists, cell-based qHTS assay (AID 1963593);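 note: CHO cells stably overexpressing human ADRB2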
Procedure, shortened: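 CHO cells stably over-expressing ADRB2 were plated overnight at 37C, then dosed with compounds plus a stimulation mix containing 100uM IBMX and 25uM Ro-20-1724 for 0.5hr at room temperature. cAMP was measured by HTRF competition, 1hr.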

Gonadotropin-releasing hormone receptor (Homo sapiens), sequence (P30968 whole entry, looked up): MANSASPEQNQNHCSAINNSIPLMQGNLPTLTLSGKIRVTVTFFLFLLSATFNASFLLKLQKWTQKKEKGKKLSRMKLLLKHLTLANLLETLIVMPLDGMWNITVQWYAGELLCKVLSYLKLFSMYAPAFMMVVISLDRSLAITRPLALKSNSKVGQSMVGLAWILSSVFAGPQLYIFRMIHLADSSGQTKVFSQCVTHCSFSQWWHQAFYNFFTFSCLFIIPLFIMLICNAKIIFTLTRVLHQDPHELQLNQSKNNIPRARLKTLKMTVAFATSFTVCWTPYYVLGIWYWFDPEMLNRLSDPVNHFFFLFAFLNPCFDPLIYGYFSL
5-hydroxytryptamine receptor 2A (Homo sapiens), sequence (P28223 whole entry, looked up): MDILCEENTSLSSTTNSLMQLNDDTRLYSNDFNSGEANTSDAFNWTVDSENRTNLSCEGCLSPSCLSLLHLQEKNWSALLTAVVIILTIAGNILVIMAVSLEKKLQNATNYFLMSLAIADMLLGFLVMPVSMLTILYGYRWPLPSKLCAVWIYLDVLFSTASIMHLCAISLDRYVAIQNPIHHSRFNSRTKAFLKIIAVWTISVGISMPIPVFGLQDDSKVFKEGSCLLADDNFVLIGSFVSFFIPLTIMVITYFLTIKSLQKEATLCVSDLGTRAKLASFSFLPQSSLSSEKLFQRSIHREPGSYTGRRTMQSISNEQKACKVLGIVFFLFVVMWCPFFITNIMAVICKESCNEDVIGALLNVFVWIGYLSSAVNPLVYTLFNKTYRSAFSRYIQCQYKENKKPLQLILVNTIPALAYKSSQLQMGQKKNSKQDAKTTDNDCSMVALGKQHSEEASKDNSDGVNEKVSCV
KiSS-1 receptor (Homo sapiens), sequence (Q969F8 whole entry, looked up): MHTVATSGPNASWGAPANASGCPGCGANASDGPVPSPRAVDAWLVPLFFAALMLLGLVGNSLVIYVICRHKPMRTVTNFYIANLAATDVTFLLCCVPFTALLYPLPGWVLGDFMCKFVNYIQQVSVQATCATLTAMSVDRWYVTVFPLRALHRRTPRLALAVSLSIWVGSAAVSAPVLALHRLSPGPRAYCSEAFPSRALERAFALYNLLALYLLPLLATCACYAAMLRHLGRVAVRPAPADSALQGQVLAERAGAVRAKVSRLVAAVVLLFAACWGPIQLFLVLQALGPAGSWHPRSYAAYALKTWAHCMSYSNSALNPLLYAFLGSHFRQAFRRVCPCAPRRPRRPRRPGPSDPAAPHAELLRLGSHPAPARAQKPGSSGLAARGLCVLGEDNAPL
Beta-2 adrenergic receptor (Homo sapiens), sequence (P07550 whole entry, looked up): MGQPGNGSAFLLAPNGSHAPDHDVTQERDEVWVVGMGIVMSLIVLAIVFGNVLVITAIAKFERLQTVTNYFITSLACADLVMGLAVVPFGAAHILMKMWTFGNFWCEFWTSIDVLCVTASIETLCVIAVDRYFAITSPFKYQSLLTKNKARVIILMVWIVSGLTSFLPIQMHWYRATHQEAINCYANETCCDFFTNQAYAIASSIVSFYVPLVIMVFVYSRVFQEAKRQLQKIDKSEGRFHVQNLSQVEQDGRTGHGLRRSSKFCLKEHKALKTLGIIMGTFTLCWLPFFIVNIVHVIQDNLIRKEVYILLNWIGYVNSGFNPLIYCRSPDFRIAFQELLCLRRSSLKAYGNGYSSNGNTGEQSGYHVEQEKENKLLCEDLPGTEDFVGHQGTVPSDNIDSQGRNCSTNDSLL
Muscarinic acetylcholine receptor M1 (Homo sapiens), sequence (P11229 whole entry, looked up): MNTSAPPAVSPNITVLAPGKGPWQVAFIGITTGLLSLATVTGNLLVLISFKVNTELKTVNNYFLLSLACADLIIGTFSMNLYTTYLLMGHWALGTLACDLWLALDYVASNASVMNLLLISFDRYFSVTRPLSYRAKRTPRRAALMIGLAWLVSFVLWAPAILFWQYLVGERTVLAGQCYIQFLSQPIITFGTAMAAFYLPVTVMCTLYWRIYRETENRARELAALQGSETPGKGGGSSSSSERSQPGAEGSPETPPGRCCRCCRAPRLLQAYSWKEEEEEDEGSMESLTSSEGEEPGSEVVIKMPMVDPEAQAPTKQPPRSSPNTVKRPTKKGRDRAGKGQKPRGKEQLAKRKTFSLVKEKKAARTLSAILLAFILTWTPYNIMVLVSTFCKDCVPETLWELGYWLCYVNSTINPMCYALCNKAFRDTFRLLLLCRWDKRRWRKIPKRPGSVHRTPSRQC
D(2) dopamine receptor (Homo sapiens), sequence (P14416 whole entry, looked up): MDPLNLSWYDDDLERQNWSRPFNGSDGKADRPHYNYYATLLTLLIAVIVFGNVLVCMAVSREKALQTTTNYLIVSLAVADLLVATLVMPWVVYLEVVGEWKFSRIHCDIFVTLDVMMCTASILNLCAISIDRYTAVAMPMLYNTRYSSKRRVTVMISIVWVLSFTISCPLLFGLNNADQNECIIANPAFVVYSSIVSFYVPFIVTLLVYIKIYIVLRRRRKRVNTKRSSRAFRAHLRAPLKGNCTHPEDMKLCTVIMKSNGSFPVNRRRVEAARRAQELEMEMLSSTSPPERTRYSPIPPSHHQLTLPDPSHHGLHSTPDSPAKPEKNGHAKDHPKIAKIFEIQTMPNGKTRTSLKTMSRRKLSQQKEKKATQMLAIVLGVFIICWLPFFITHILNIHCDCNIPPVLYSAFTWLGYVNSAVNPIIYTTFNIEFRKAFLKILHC

SMILES	Potency [1]	Potency [2]	Potency [3]	Potency [4]	Potency [5]	Potency [6]	Potency [7]	Potency [8]	Potency [9]	Potency [10]	Potency [11]	Potency [12]	Potency [13]	Potency [14]	Potency [15]	Potency [16]	Potency [17]	Potency [18]	Potency [19]	Potency [20]
CC(=O)CC(=O)Nc1ccccc1	inactive	inactive	inactive	inactive	inactive	inactive	inactive	inactive	inactive	inactive	inactive	inactive	inactive	inactive	inactive	inactive				
NC(=Nc1ccccc1)Nc1ccccc1	inactive	19.3 µM (active) and inactive	5.49 µM (active) and 15.1 µM (active)	21.4 µM (active) and 23.9 µM (active)	15.5 µM (active)	inactive							inactive	inactive	inactive	inactive	inactive	inactive	inactive	
O=S1(=O)OC(c2ccc(O)cc2)(c2ccc(O)cc2)c2ccccc21	24.3 µM (active)	inactive	inactive	inactive	inactive	inactive	inactive	inactive	inactive	inactive	inactive	inactive	inactive	inactive	inactive				inactive	inactive
O=[N+]([O-])c1ccc(/C=C/c2ccc([N+](=O)[O-])cc2S(=O)(=O)O)c(S(=O)(=O)O)c1	inactive	inactive	inactive	inactive	inactive	inactive	inactive	inactive	inactive	inactive	inactive	inactive	inactive	inactive	inactive	inactive			inactive	
C[n+]1ccn(CCO)c1	inactive	inactive	inactive	inactive	inactive	inactive	inactive	inactive	inactive	inactive	inactive	inactive	inactive	inactive	inactive	inactive			inactive	
CC(=O)OCc1ccccc1	inactive	inactive	inactive	inactive	inactive	inactive	inactive	inactive	inactive	inactive	inactive	inactive	inactive	inactive	inactive	inactive			inactive	inactive
CCCCOCCOCCOC(=O)CCCCC(=O)OCCOCCOCCCC	inactive	inactive	inactive	inactive	inactive	inactive	inactive	inactive	inactive	inactive	inactive	inactive	inactive	inactive	inactive	inactive			inactive	
Cn1sccc1=O	43.3 µM (active) and 13.7 µM (active)	13.7 µM (active) and 6.86 µM (active)	inactive	inactive	inactive	28.9 µM (active) and inactive	18.2 µM (active)	inactive	inactive	inactive	inactive	inactive	inactive	inactive	inactive	inactive			inactive	inactive

Source: PubChem BioAssay (Tox21)
